The text below walks through data of PubChem BioAssay (Tox21).

Values without a mark were called inactive. Results filed as inconclusive are left out. Calls of active or inactive are those of the source. Unless noted, calls follow the shape of the full dose curve.

The nature of assay [1]: Nuclear factor erythroid 2-related factor 2/antioxidant responsive element (Nrf2/ARE) small molecule agonists: qHTS cell viability counter screen in human keratinocytes (AID 1919968; active = well fitted curve in the direction sought with a large enough effect in the repeat runs; an effect the other way counts as inactive or inconclusive; also: nearly all actives have a fitted effect of over 55% in size). In short, it runs like this:
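After a 5 h attachment period, ARE-reporter keratinocytes were dosed with compounds in DMSO and then cultured 23 h at 37 C. Cell viability came from CellTiter-Fluor signal read after a further 1 h.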

Assay [2] is described as follows: Nuclear factor erythroid 2-related factor 2/antioxidant responsive element (Nrf2/ARE) small molecule agonists: luciferase reporter gene qHTS assay in human keratinocytes (AID 1919969). Also: nearly all actives have a fitted effect of over 35% in size.
Assay [3] addresses Gonadotropin-releasing hormone receptor (Homo sapiens) (UniProt P30968). In words: Human gonadotropin-releasing hormone receptor (GnRHR) small molecule agonists, calcium flux assay in GnRHR-HEK293 cells (AID 1920063). Also: nearly all actives have a fitted effect of over 35% in size. In short, it runs like this:
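We seeded human GnRHR-expressing HEK293 cells for 18 hours, loaded them with calcium dye for an hour at 37 C, added test compounds, and recorded fluorescence intensity kinetically for three minutes.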

In assay [4] the target is KiSS-1 receptor (Homo sapiens) (UniProt Q969F8). In words: Human kisspeptin (KISS1R) small molecule agonists, calcium flux assay in KISS1R-HEK293 cells (AID 1920064; active = well fitted curve in the direction sought with a large enough effect in the repeat runs; an effect the other way counts as inactive or inconclusive). In short, it runs like this:
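Kinetic calcium assay, 1 s sampling over 3 min at Ex/Em 480/540, in HEK293 cells engineered with human KISS1R; compounds delivered in DMSO after 1 h dye loading.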

A short description of assay [5]: G protein-coupled receptor (GPCR) small molecule agonists, calcium flux assay: HEK293 wild type cell line counter screen (AID 1920065). In short, it runs like this: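 Calcium-sensitive dye, loaded 1 h at 37 C into cells cultured 18 h, reports compound-evoked calcium release as fluorescence (Ex/Em 480/540), measured over 3 min. Agonist mode; 15-point titrations, triplicate.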

The nature of assay [6]: p53 small molecule agonists, cell-based qHTS assay with human liver microsomes (AID 1963577).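 Also: p53 response element beta-lactamase reporter cells with liver microsomes plus NADPH.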 In short, it runs like this:
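Steps: plate p53RE-bla cells, incubate 5 h at 37 C; add compound in DMSO; add microsomes (0.5 mg/mL final) and NADPH (0.5 mg/mL final); incubate 16 h at 37 C; add LiveBLAzer, 2 h RT; read fluorescence.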

A short description of assay [7]: p53 small molecule agonists, cell-based qHTS assay with rat liver microsomes (AID 1963578). In short, it runs like this: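 Metabolic activation is supplied by rat liver microsomes with NADPH (each 0.5 mg/mL final). p53RE-bla cells incubate with compound 16 h at 37 C; reporter activity is measured by LiveBLAzer fluorescence.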
The nature of assay [8]: p53 small molecule agonists, cell-based qHTS assay with human liver microsomes: qHTS cell viability counter screen (AID 1963579). Also: nearly all actives have a fitted effect of over 45% in size. Also: potency is read from the fitted curve at half-maximal effect. In short, it runs like this: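 After the 460/530 nm beta-lactamase read, CellTiter-Glo was added to the same wells and luminescence measured after 30 min at room temperature, giving viability of p53RE-bla cells treated 16 h with compounds plus microsomes and NADPH.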

Assay [9] is described as follows: p53 small molecule agonists, cell-based qHTS assay with rat liver microsomes: qHTS cell viability counter screen (AID 1963580). Also: nearly all actives have a fitted effect of over 45% in size. Summed up: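 In HCT-116 cells carrying a p53 response element-bla reporter, compounds were metabolically activated in situ by rat liver microsomes with NADPH over 16 h. Cell ATP content then served as the cytotoxicity measure.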
Assay [10] in a line: p53 small molecule agonists, cell-based qHTS assay: qHTS cell viability counter screen (AID 1963581). Also: nearly all actives have a fitted effect of over 45% in size. Summed up: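 Following 5 h attachment, HCT-116 p53RE-bla cells took up compound for 16 h at 37 C; the reporter was read with B/G FRET substrate (2 h RT), and viability then via CellTiter-Glo ATP luminescence.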
Assay [11] can be described thus: p53 small molecule agonists, cell-based qHTS assay (AID 1963582; active = well fitted activation curve with a large enough effect in the signal ratio in the repeat runs, not every such curve was filed as active; the % refers to the signal ratio). Summed up:
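In this cell-based concentration-response screen, a p53 response element drives beta-lactamase; cells received DMSO-borne compounds after 5 h culture and were incubated a further 16 h before FRET substrate development.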

The target in assay [12] is 5-hydroxytryptamine receptor 2A (Homo sapiens) (UniProt P28223). In words: 5-hydroxytryptamine receptor 2A (HTR2A) small molecule antagonists, cell-based qHTS assay (AID 1963586). Also: nearly all actives have a fitted effect of over 45% in size. In short, it runs like this: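 Antagonist-mode intracellular calcium assay: DOI (4 nM) added after 5 min compound pre-incubation at room temperature to dye-loaded HTR2A-CHO cells. Fluorescence followed for 3 min, sampled every second.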

Assay [13] shares this target. In words: 5-hydroxytryptamine receptor 2A (HTR2A) small molecule agonists, cell-based qHTS assay (AID 1963587). Also: nearly all actives have a fitted effect of over 30% in size. Also: potency is read from the fitted curve at half-maximal effect. In short, it runs like this: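 HTR2A-CHO cells, plated 18 h at 37 C/5% CO2, dye-loaded 1 h at 37 C; compounds in DMSO added by pin tool (agonist mode). Intracellular calcium flux read as kinetic fluorescence on FDSS over 2 min at 1 s intervals.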
The target of assay [14] is Muscarinic acetylcholine receptor M1 (Homo sapiens) (UniProt P11229). In words: Cholinergic receptor muscarinic 1 (CHRM1) small molecule antagonists, cell-based qHTS assay (AID 1963588). Also: nearly all actives have a fitted effect of over 40% in size. In short, it runs like this: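 CHRM1-CHO calcium-flux assay, antagonist mode. Cells were seeded 18 h, dye-loaded 1 h at 37 C and given compound for 5 min at RT, then acetylcholine was added at 50nM. FDSS fluorescence was read 3 min; 15 concentrations, three runs.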

The target is the same in assay [15]. In words: Cholinergic receptor muscarinic 1 (CHRM1) small molecule agonists, cell-based qHTS assay (AID 1963589). Also: nearly all actives have a fitted effect of over 35% in size. Summed up:
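Measures agonist-induced intracellular calcium rise. Stable human CHRM1 CHO line, 1 h dye load at 37 C, compounds from DMSO, kinetic fluorescence read.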

For assay [16], the target named is D(2) dopamine receptor (Homo sapiens) (UniProt P14416). In words: Dopamine D2 receptor (DRD2) small molecule agonists, cell-based qHTS assay (AID 1963594). Also: nearly all actives have a fitted effect of over 35% in size. Summed up:
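HEK293 cells stably expressing DRD2 were cultured 24 h at 37 C, then given Ro20-1724 (0.1 mM final) and compounds for 10 min at room temperature. NKH477 (200nM) was then added for 30 min. cAMP was read by HTRF.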

The target of assay [17] is Beta-2 adrenergic receptor (Homo sapiens) (UniProt P07550). In words: Adrenergic beta2 receptor (ADRB2) small molecule antagonists, cell-based qHTS assay (AID 1963592). Also: series mostly up to about 92 µM; nearly all actives have a fitted effect of over 50% in size. In short, it runs like this:
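Cells (CHO, stable ADRB2 overexpression) incubated 18-20hr at 37C; compounds added from DMSO; agonist mix (1nM isoproterenol, 100uM IBMX, 25uM Ro-20-1724) added; 0.5hr RT; d2-cAMP and anti-cAMP-cryptate added; 1hr RT; 665/615 nm read.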

The target in assay [18] is D(2) dopamine receptor (Homo sapiens) (UniProt P14416). In words: Dopamine D2 receptor (DRD2) small molecule antagonists, cell-based qHTS assay (AID 1963595; active = well fitted inhibition curve with a large enough effect in the signal ratio in the repeat runs, with a control signal flat; the % refers to the signal ratio). In short, it runs like this:
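Antagonism was scored as restored cAMP in HEK293-DRD2 cells. These cells were stimulated with 200 nM NKH477 and 12 nM quinpirole for 30 min at room temperature, in the presence of 0.1 mM Ro20-1724.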

Assay [19] in a line: cAMP Responsive Elements (CRE) small molecule agonists, cell-based qHTS assay (AID 1963590). In short, it runs like this:
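A CRE-responsive beta-lactamase reporter in HEK 293T cells was used. Treatment ran 3 h at 37 C; detection used LiveBLAzer B/G FRET substrate for 2 h at room temperature.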

The nature of assay [20]: cAMP Responsive Elements (CRE) small molecule antagonists, cell-based qHTS assay (AID 1963591; active = well fitted inhibition curve with a large enough effect in the signal ratio in the repeat runs, not every such curve was filed as active; the % refers to the signal ratio). In short, it runs like this:
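HEK293T cells carrying a CRE-driven beta-lactamase reporter receive compound and NKH477 (0.25 uM final) for 3 h. Fluorescence from LiveBLAzer B/G FRET substrate is read after 2 h at room temperature.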
% is scaled to controls: 0 for no effect and ±100 for the full control effect.

Sequence of D(2) dopamine receptor (Homo sapiens) (P14416 whole entry, looked up): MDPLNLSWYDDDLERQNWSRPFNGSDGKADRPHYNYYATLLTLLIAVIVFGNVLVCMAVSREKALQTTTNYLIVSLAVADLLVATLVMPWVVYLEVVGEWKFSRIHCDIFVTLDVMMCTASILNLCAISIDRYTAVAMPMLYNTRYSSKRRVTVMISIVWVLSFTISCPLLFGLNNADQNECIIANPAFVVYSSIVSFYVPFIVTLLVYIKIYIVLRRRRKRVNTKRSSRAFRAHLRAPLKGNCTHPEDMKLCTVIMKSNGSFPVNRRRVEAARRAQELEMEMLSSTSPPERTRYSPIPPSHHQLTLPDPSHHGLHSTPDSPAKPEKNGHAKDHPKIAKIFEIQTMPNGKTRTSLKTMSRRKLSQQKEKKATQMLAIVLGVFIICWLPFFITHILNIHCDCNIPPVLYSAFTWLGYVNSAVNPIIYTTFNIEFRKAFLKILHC
Sequence of Gonadotropin-releasing hormone receptor (Homo sapiens) (P30968 whole entry, looked up): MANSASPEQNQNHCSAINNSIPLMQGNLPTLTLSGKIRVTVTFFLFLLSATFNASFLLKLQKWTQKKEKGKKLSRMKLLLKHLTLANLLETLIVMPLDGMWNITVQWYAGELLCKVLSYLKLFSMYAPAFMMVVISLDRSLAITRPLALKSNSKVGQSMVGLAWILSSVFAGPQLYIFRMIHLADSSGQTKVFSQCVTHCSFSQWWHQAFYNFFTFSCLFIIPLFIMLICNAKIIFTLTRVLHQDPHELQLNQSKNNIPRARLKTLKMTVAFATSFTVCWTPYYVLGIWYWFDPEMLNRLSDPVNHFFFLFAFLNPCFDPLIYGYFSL
Sequence of Muscarinic acetylcholine receptor M1 (Homo sapiens) (P11229 whole entry, looked up): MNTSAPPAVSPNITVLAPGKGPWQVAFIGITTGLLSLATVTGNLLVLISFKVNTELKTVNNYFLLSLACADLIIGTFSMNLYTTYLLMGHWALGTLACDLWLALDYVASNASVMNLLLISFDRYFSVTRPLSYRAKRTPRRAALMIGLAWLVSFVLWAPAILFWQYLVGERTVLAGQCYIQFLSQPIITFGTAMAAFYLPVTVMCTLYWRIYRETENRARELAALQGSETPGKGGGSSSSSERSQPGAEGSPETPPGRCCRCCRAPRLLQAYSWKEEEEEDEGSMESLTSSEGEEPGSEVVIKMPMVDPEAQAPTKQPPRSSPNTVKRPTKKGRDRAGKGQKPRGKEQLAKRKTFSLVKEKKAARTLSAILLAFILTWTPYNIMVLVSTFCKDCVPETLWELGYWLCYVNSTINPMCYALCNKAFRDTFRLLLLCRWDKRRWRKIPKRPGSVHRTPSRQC
Sequence of 5-hydroxytryptamine receptor 2A (Homo sapiens) (P28223 whole entry, looked up): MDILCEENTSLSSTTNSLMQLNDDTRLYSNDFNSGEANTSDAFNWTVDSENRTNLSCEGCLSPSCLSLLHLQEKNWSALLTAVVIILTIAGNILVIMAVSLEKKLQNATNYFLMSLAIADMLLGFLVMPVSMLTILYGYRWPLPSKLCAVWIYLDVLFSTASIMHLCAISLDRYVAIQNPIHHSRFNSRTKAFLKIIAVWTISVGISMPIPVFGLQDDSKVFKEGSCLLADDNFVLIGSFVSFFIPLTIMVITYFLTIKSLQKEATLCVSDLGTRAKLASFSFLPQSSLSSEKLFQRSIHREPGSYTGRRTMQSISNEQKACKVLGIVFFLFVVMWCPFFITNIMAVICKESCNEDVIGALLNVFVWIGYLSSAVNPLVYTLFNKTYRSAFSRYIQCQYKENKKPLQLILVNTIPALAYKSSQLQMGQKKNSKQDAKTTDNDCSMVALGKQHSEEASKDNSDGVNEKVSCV
Sequence of Beta-2 adrenergic receptor (Homo sapiens) (P07550 whole entry, looked up): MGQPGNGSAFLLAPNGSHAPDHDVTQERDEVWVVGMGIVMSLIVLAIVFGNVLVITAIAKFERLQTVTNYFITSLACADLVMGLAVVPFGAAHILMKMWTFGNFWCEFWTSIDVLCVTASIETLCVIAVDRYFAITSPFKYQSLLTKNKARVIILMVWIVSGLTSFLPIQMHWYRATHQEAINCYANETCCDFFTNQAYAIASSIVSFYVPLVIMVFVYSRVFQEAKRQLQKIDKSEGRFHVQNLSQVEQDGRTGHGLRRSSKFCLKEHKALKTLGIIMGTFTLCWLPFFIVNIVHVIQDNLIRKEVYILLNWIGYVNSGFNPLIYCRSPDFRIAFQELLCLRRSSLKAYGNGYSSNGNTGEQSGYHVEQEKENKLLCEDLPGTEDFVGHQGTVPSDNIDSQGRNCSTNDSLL
Sequence of KiSS-1 receptor (Homo sapiens) (Q969F8 whole entry, looked up): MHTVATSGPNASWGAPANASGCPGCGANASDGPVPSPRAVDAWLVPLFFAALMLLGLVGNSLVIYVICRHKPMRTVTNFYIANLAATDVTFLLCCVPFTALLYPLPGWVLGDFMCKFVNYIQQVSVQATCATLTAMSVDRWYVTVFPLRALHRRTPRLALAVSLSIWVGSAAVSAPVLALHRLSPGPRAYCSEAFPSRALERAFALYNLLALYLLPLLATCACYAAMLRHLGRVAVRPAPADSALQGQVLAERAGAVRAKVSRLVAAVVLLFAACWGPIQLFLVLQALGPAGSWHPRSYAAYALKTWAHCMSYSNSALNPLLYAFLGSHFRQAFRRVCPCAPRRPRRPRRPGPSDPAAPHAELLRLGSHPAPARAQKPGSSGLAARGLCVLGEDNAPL

For `COc1cc2c(cc1OC)C(C(C(=O)N(CCc1ccc(OC)c(OC)c1OC)CCc1ccc(OC)c(OC)c1OC)c1ccccc1)=NCC2` (stereo not given), the Potency entry in assay [1], in [2], in [3], in [6], in assay [7] and in assay [8] was “inactive” in each case. Besides, the Potency result in assay [9], in assay [10], in assay [11], in assay [12], in assay [14] and in assay [15] was “inactive” each time. In assay [16], the Potency result was “inactive”. In addition, the outcome in assay [4] and in assay [5] was inactive. Further, the Potency in assay [13] was 12 µM (active).
On to `C[Si]1(C)N[Si](C)(C)N[Si](C)(C)N1`, for which the Potency entry in assay [1], in assay [2], in assay [3], in assay [6], in [7] and in assay [8] was “inactive” in each case. Besides, the Potency result in assay [9], in [10], in assay [11], in assay [12], in assay [13] and in [14] was “inactive” throughout. The Potency result in assay [15], in assay [17], in [16] and in assay [18] was “inactive” throughout. The outcome in assay [4] and in assay [5] was inactive.
In the case of `Cc1ccccc1CCO`, the Potency entry in [1], in [2], in [3], in assay [6], in [7] and in assay [8] was “inactive” in each case. In addition, the Potency entry in assay [9], in assay [10], in assay [11], in assay [12], in [13] and in assay [15] was “inactive” throughout. Also, the Potency result in [19], in assay [20], in [17], in assay [16] and in assay [18] was “inactive” in each case. The result in [4] and in [5] was inactive.
`CC(C)CCOC(=O)CC(C)C`: the Potency entry in assay [1], in assay [2], in [3], in [6], in assay [7] and in assay [8] was “inactive” in each case. Moreover, the Potency entry in assay [9], in assay [10], in assay [11], in [12], in [13] and in assay [15] was “inactive” throughout. In addition, the Potency entry in [19], in assay [20], in [17], in assay [16] and in assay [18] was “inactive” each time. For the same compound, the outcome in assay [4] and in assay [5] was inactive.
Turning to `CC1(C)CC(OC(=O)CCCCCCCCC(=O)OC2CC(C)(C)NC(C)(C)C2)CC(C)(C)N1`, the activity change, negative = cytotoxicity in assay [1] is -0.0002% [at 19 µM]; in assay [9], 20.2% [at 13.5 µM]; in assay [10] it was -0.213% [at 13.5 µM]. Also, the activity, positive = activation in assay [2] is -1.35% [at 19 µM]. Moreover, the activity change in [3] was 1.96% [at 11.8 µM, stronger effect = higher value]. The activation is 3.13% [at 15.8 µM] in assay [4]; 0.376% [at 11.8 µM] in [5]; 1.98% [at 13.5 µM] in [6]; 0.45% [at 13.6 µM] in assay [7]; -3.4% [at 13.5 µM] in assay [11]; 2.3% [at 15.9 µM] in [13]. In addition, in [16], the activation is -4.7% [at 19 µM]. In addition, the Potency in assay [8] was 0.884 µM (active). Further, the results for the activity, negative = inhibition in assay [12] and in assay [14] were -5.05% [at 12.7 µM] and 30.1% [at 12.6 µM], respectively. The activity change, negative = inhibition in assay [20] is -9.13% [at 18.9 µM]; in assay [17], 8.71% [at 19 µM]; in assay [18] it was 0.47% [at 18.9 µM].
With `CCCCC/C=C\CCC=O`, the Potency entry in [1], in assay [2], in [3], in assay [6], in [7] and in assay [8] was “inactive” each time. In addition, the Potency result in assay [9], in [10], in assay [11], in assay [12], in [13] and in assay [14] was “inactive” in each case. Further, the Potency entry in assay [19], in assay [20], in [17] and in [18] was “inactive” in each case. Moreover, the result in [4] and in assay [5] was inactive.
`CS(=O)(=O)c1ccc([C@@H](C[C@H]2CCC(=O)C2)C(=O)Nc2cnccn2)cc1Cl`: the Potency entry in [1], in [2], in [3], in [6], in [7] and in assay [8] was “inactive” throughout. Further, the Potency entry in [9], in assay [10], in assay [11], in assay [12], in [13] and in [14] was “inactive” in each case. The Potency entry in assay [17], in assay [16] and in assay [18] was “inactive” each time. Further, the outcome in assay [4] and in [5] was inactive.
